# A number with no mark means an inactive call. For part of these data: Results with a measured potency or affinity are listed apart. Calls of active or inactive are those of the source. Unless noted, the rule behind the calls is not given here.
# Tests used:
# [1] = antimalarial activity against Dd2 strain (AID 2302;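 active = growth inhibition above 50% at the single 2 µM test dose, taken to imply half-maximal potency below 2 µM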;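 note: 0% = DMSO untreated growth and 100% = chloroquine plus artemisinin killed control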); conditions: P. falciparum Dd2 in RBCs, LDH growth readout, 72 h; at 2 µM; active compounds read high
# [2] = human hepatoma cell viability loss – ATP luminescence, cytotoxicity control for P. falciparum antimalarial project, primary screen (AID 2303;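 active = inhibition above 50%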;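 note: 0% = DMSO wells and 100% = digitonin-killed cells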); conditions: HepG2 viability, 24-48 h, at 10 µM, active compounds read high
# [3] = target: L-lactate dehydrogenase (Plasmodium falciparum (isolate CDC / Honduras)) (UniProt Q27743); assay: PfLDH activity inhibition – cell lysate, 3D7 strain, counter-screen for P. falciparum growth inhibition project (AID 2304);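 note: 0% = vehicle and 100% = reference inhibitor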; conditions: P. falciparum 3D7 crude extract, LDH APAD/NBT absorbance; at 2 µM; active compounds read high
# Chain of L-lactate dehydrogenase (Plasmodium falciparum (isolate CDC / Honduras)) (Q27743 whole entry, looked up): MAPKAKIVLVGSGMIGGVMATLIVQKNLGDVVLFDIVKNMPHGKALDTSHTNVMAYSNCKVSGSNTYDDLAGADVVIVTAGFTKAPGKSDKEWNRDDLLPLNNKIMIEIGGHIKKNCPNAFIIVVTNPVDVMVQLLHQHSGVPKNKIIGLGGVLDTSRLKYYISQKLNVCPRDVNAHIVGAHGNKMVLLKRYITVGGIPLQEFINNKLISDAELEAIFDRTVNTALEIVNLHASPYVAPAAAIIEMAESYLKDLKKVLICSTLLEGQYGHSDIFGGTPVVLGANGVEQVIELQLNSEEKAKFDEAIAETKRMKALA
# [4] = inhibition of 3D7 malaria parasite growth – strain 3D7 (AID 2306);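 note: 0% = DMSO wells and 100% = chloroquine plus artemisinin control wells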; conditions: P. falciparum 3D7 erythrocytic growth, LDH absorbance, 72 h; at 2 µM; active compounds read high
# [5] = target: Calcium-dependent protein kinase 1 (Plasmodium falciparum (isolate 3D7)) (UniProt P62344); assay: PfCDPK1 kinase inhibitors, biochemical, TCAMS library (AID 1159585; cut-off not given, nearly all actives have IC50 up to about 0.98 µM;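 note: inhibitors leave more ATP so luminescence rises with inhibition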); conditions: recombinant PfCDPK1, Kinase-Glo ATP depletion luminescence
# Chain of Calcium-dependent protein kinase 1 (Plasmodium falciparum (isolate 3D7)) (P62344 whole entry, looked up): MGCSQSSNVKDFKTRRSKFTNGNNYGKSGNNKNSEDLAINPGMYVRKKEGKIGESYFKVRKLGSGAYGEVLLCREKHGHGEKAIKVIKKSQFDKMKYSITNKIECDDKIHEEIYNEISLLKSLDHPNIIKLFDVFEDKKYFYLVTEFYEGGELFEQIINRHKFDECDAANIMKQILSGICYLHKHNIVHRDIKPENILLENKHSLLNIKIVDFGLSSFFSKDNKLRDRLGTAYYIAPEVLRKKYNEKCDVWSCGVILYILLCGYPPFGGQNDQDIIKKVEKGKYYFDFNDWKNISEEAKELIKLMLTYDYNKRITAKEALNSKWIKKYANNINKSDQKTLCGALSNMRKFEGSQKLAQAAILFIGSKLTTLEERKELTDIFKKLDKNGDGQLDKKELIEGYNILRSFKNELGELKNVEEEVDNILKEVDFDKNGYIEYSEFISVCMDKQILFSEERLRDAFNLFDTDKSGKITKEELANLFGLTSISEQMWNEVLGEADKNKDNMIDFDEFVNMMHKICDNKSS
# [6] = target: Plasmodium falciparum protein kinase 6 (PK6, PF3D7_1337100) (UniProt Q8IDW1); assay: PfPK6 kinase inhibitors, biochemical, TCAMS library (AID 1159586); conditions: recombinant PfPK6, Kinase-Glo ATP depletion luminescence
# Chain of Plasmodium falciparum protein kinase 6 (PK6, PF3D7_1337100) (Q8IDW1 1-305): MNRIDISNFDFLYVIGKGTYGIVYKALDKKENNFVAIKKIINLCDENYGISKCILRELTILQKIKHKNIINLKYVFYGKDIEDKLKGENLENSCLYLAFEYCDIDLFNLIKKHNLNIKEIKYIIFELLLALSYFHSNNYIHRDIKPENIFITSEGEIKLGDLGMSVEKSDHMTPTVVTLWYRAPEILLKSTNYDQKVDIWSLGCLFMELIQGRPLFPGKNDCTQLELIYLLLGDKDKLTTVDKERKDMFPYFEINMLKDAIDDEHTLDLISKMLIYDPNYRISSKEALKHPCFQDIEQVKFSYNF
# [7] = target: Protein kinase 7 (PK7), Plasmodium falciparum 3D7 (PF3D7_0213400) (UniProt Q7YTF7); assay: inhibition of Plasmodium PK7 catalytic activity – biochemical, TCAMS antimalarial set, Kinase-Glo luminescence (AID 1159587); conditions: recombinant PfPK7, Kinase-Glo ATP depletion luminescence
# Chain of Protein kinase 7 (PK7), Plasmodium falciparum 3D7 (PF3D7_0213400) (Q7YTF7 1-343): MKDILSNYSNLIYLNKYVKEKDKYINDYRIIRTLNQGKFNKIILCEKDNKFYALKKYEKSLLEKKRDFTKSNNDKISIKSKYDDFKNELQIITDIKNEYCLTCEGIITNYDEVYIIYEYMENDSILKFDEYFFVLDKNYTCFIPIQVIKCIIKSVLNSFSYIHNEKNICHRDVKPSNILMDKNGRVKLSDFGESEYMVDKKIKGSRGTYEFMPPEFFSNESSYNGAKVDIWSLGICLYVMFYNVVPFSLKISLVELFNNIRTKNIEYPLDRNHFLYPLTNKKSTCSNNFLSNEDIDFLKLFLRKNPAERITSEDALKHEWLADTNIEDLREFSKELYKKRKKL
# [8] = target: Calcium-dependent protein kinase 4 (Plasmodium falciparum (isolate 3D7)) (UniProt Q8IBS5); assay: PfCDPK4 kinase inhibitors, biochemical, TCAMS library (AID 1159588; cut-off not given, nearly all actives have IC50 up to about 0.91 µM); conditions: recombinant PfCDPK4, Kinase-Glo ATP depletion luminescence
# Chain of Calcium-dependent protein kinase 4 (Plasmodium falciparum (isolate 3D7)) (Q8IBS5 whole entry, looked up): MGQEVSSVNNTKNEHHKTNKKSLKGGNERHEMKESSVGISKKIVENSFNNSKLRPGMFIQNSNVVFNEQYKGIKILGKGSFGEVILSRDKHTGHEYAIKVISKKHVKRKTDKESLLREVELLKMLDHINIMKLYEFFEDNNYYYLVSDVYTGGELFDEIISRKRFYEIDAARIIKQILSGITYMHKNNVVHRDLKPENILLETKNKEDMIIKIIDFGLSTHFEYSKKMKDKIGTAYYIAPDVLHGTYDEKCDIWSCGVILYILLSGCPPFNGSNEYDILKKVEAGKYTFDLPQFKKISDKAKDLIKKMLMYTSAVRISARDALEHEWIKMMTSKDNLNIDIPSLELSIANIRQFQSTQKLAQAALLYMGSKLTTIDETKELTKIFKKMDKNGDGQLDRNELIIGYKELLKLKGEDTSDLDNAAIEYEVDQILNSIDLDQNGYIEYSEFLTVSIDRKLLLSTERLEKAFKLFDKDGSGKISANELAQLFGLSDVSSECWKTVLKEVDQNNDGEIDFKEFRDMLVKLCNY
Structure (SMILES),growth inhibition [1],inhibition [2],inhibition [3] [%],growth inhibition [4],outcome [5],outcome [6],outcome [7],outcome [8]
Cc1ccc2nc(C)cc(NC(=O)Nc3ccc(N(C)C)cc3)c2c1,41%,12%,-3,100% (active),inactive,inactive,inactive,inactive
CCN(CC)c1cc(C)c2cc(NC(=O)c3cc(=O)c4ccccc4o3)ccc2n1,67% (active),14%,1,97% (active),inactive,inactive,inactive,inactive
COc1cccc(CNC(=O)c2cnc(N3CCN(c4ccncc4)CC3)c(Cl)c2)c1,12%,25%,5,89% (active),inactive,inactive,inactive,inactive
COc1ccc(C2C(C(=O)Nc3ccccc3)=C(C)Nc3c(C(=O)Nc4ccccc4)cnn32)cc1 (configuration not stated),66% (active),13%,-1,85% (active),inactive,inactive,inactive,inactive
O=C(C=Cc1ccc(C(=O)Nc2ccc(C3=NCCN3)cc2)cc1)Nc1ccc(C2=NCCN2)cc1,101% (active),-7%,3,97% (active),inactive,inactive,inactive,inactive
Cc1cc(C2CCN(CCCCNC(=O)c3ccc(NC(=O)c4ccc(Cl)cc4)cc3)CC2)c(C)cc1OCc1cccnc1,90% (active),39%,0,101% (active),inactive,inactive,inactive,inactive
CC(C)(C)OC(=O)N(Cc1cc(-n2nnnc2C(F)(F)F)ccc1O)[C@H]1CCCN(C(=O)OC(C)(C)C)[C@H]1c1ccccc1,66% (active),14%,-5,98% (active),inactive,inactive,inactive,inactive
Oc1ccccc1CN(CCCN(Cc1ccccn1)Cc1ccccc1O)Cc1ccccn1,92% (active),64% (active),3,92% (active),inactive,inactive,inactive,inactive
CCCC(C)Nc1nc(C)cc(N[C@@H](CC(C)C)C(=O)NCc2ccc(C)cc2)n1 (some centres not stated),51% (active),16%,-1,98% (active),inactive,inactive,inactive,inactive
Cc1cc(O)c(-c2cc(C(=O)Nc3cccnc3)[nH]n2)cc1C,97% (active),12%,-7,97% (active),inactive,inactive,inactive,inactive
COc1ccccc1NC(=O)c1cc(C(=O)c2cc(Cl)ccc2O)cn(-c2ccccc2OC)c1=O,31%,9%,7,92% (active),inactive,inactive,inactive,inactive
N#Cc1cccc(NC(=O)Nc2ccc(CC(=O)N3CCc4cc(Cl)c(N5CCN(C/C=C/c6ccccc6)CC5)cc43)cc2)c1,61% (active),-4%,-4,91% (active),inactive,inactive,inactive,inactive
CNCCNCc1ccc(-c2cccc(-c3nc4ccc(C(F)(F)F)cc4[nH]3)c2)cc1,77% (active),27%,1,98% (active),inactive,inactive,inactive,inactive
Cc1cccc2[nH]c(-c3ccc(-c4cccc(NC(=O)NCc5cccc(F)c5)c4)cc3)nc12,5%,27%,6,94% (active),inactive,inactive,inactive,inactive
Cc1cc(CNCCCCCCCNCc2cccc([N+](=O)[O-])c2)ccc1O,-5%,6%,-1,100% (active),inactive,inactive,inactive,inactive
COc1ccc2nccc([C@@H](O)CN3CCC(NCc4ccc5nnsc5c4)CC3)c2c1,0%,16%,5,99% (active),inactive,inactive,inactive,inactive
O=C(NCCc1ccc(Cl)c(Cl)c1)c1ccc(CNC(=O)c2ccc(O)c(-c3ccc(Cl)c(Cl)c3)c2)cc1,3%,0%,-6,97% (active),inactive,inactive,inactive,inactive
CN1CCCN(Cc2ccc(-c3cccc(NC(=O)c4ccc(F)cc4)c3)cc2)CC1,8%,29%,1,89% (active),inactive,inactive,inactive,inactive
COc1cc(F)c2ncc(Cl)c([C@H](O)CN3CCC(NCc4cc5c(cn4)OCCO5)CC3)c2c1,49%,10%,4,102% (active),inactive,inactive,inactive,inactive
Cc1noc(C)c1-c1cccc(CNCc2cccc(-c3csc(-c4nc5ccccc5[nH]4)c3)c2)c1,74% (active),32%,-7,100% (active),inactive,inactive,inactive,inactive

Structure (SMILES),growth inhibition [1],inhibition [2],inhibition [3] [%],growth inhibition [4],outcome [5],outcome [6],outcome [7],outcome [8]
O=C1C(c2ccccc2)=C(Nc2cc(Cl)cc(Cl)c2)c2ccccc21,94% (active),-4%,-3,96% (active),inactive,inactive,inactive,inactive
Cc1ccc2c(NN=Cc3cccc(F)c3)cc(C)nc2c1,66% (active),34%,-2,96% (active),inactive,inactive,inactive,inactive
O=C(Nc1ccc(CN2CCN(S(=O)(=O)c3ccc(Cl)s3)CC2)cc1)c1cccs1,87% (active),14%,2,92% (active),inactive,inactive,inactive,inactive
O=C(Nc1cccc(-c2ccc(-c3nc4ccc(F)cc4[nH]3)cc2)c1)c1cccnc1,92% (active),27%,-4,101% (active),inactive,inactive,inactive,inactive
NC1=NC(c2ccccc2)(c2ccccc2)C(=O)N1C1CCCCC1,87% (active),13%,0,100% (active),inactive,inactive,inactive,inactive
O=C(NC1CCCCC1)N(Cc1cccc(-c2ccc(CNC3CCCC3)cc2)c1)C1CCN(Cc2ccccc2)CC1,89% (active),37%,-2,98% (active),inactive,inactive,inactive,inactive
N#Cc1cccc(NC(=O)Nc2ccc(-c3cccc(-c4nc5ccc(F)cc5[nH]4)c3)cc2)c1,100% (active),64% (active),4,102% (active),inactive,inactive,inactive,inactive
Cc1cc(NN=Cc2ccc(Cl)cc2)c2ccccc2n1,87% (active),5%,-3,100% (active),inactive,inactive,inactive,inactive
CCN(CC)C(=NCCCCCCN=C(NC(N)=NCc1cccc(Cl)c1)N(CC)CC)NC(N)=NCc1cccc(Cl)c1,99% (active),17%,-8,99% (active),inactive,inactive,inactive,inactive
CN1CCC(C(=O)Nc2cccc(-c3ccc(-c4nc5ccc(C(F)(F)F)cc5[nH]4)s3)c2)CC1,95% (active),29%,0,101% (active),inactive,inactive,inactive,inactive
CC(CN(C)C)C(=O)Nc1ccc(-c2cccc(-c3nc4ccccc4[nH]3)c2)cc1 (configuration not stated),57% (active),68% (active),4,99% (active),inactive,inactive,inactive,inactive
O=C(C=Cc1cn(-c2ccccc2)nc1-c1cccs1)N1CCN(c2ccncc2)CC1,61% (active),31%,1,100% (active),inactive,inactive,inactive,inactive
CN1CCC(NCc2cccc(-c3cccc(-c4nc5ccc(C(F)(F)F)cc5[nH]4)c3)c2)CC1,101% (active),35%,-1,101% (active),inactive,inactive,inactive,inactive
COc1ccc2nc(C)cc(NN=Cc3ccccc3Cl)c2c1,100% (active),0%,5,100% (active),inactive,inactive,inactive,inactive
Cc1nc2ccccc2c(=O)n1NCc1ccc(Cl)c(Cl)c1,92% (active),12%,0,96% (active),inactive,inactive,inactive,inactive
Cc1cccc2[nH]c(-c3ccc(-c4ccc(CN5CCCCC5CO)cc4)cc3)nc12 (configuration not stated),76% (active),32%,1,100% (active),inactive,inactive,inactive,inactive
O=C(NC1CC1)c1ccc(Cn2c(SCc3cccc(Cl)c3)nc3ccccc3c2=O)cc1,70% (active),2%,1,90% (active),inactive,inactive,inactive,inactive
CC(=O)Nc1ccc(CN2Cc3ccc(NC(=O)Nc4ccc(Oc5ccccc5)cc4)cc3C2)s1,25%,9%,6,91% (active),inactive,inactive,inactive,inactive
COc1ccc(Cn2c(SCc3ccc(C)cc3)nc3cc(OC)c(OC)cc3c2=N)cc1Cl,7%,50% (active),5,92% (active),inactive,inactive,inactive,inactive

# Source: PubChem BioAssay
